Hit rate of the full screen: of about 290,000 compounds, about 1,100 (0.38%) were called active. This excerpt belongs to a sample that is enriched for actives. A number with no mark means an inactive call. Calls follow the shape of the dose curve; as a rule, active = well fitted inhibition curve with a large enough effect; inconclusive = small, poorly fitted or top-dose-only effect, or another doubt; inactive = no such curve, though single readings can be large or run the other way.
% is scaled to controls: 0 for no effect and ±100 for the full control effect; potency is read from the fitted curve at half-maximal effect.

Chain of Pyruvate kinase (Leishmania mexicana) (Q27686 whole entry, looked up): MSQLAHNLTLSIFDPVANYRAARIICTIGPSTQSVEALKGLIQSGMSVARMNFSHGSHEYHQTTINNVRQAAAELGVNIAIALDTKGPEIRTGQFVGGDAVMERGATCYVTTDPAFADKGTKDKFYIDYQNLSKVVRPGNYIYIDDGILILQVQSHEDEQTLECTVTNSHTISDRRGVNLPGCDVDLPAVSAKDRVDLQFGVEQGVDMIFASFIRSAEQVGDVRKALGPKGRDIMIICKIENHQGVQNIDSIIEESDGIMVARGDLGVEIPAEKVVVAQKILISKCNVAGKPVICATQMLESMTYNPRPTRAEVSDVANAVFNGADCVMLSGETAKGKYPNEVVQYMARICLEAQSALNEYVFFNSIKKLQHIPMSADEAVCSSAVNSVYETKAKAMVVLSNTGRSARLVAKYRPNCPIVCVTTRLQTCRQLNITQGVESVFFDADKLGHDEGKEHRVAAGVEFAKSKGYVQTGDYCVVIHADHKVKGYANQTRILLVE

The target in the experiment is Pyruvate kinase (Leishmania mexicana) (UniProt Q27686). Description: qHTS Assay for Inhibitors of Leishmania Mexicana Pyruvate Kinase (LmPK). The following applies: purified LmPK, Kinase-Glo ATP luminescence, 1 h; series mostly up to 57.5 µM; activity change, negative = inhibition: at the top concentration. The source says:
NIH Chemical Genomics Center [NCGC] Malcolm Walkinshaw, Hugh Morgan, Linda Gilmore University of Edinburgh, UK MLPCN Grant: 1 R03 MH085697-01 NCGC Assay Overview: Pyruvate kinase (L. Mexicana) (LmPK) enzyme was supplied as a highly purified (>95% pure) sulphate-free preparation from University of Edinburgh, UK and assayed for its ability to generate ATP from ADP using phosphoenolpyruvate (PEP) as a substrate. ATP generation was detected in a coupled reaction by luciferase-mediated luminescence, an ATP-dependent process. […] The enzyme was assayed at an intermediate level of activity to screen for both inhibitors and activators.
NCGC Assay Protocol Summary: Three uL of enzyme mix (kept on ice) in assay buffer (50 mM Imidazole pH7.2, 50 mM KCl, 7 mM MgCl2, 0.01% Tween 20, 0.05% BSA) containing PEP (0.5 mM final concentration) and LmPK (0.1 nM final concentration) was dispensed into white solid bottom 1,536 well microtiter plates. 23 nL of compound were delivered by a pin tool and 1 uL of ADP mix in assay buffer (r.t; 0.1 mM final ADP concentration) was added. Plates were incubated at room temperature for 1 hour. Two uL of detection mix (Kinase-Glo, Promega; at 4 degree Celsius protected from light) was added and luminescence read by a ViewLux (Perkin Elmer) at 1 second exposure/plate. Data were normalized to the uninhibited and AC100 inhibition (no enzyme). To monitor activation, the first column contained a five-fold concentration of LmPK (0.5 nM).
In general terms: qHTS replaces the single test concentration by a dilution series.
Turning to `Cc1cc(C(=O)N/N=C/c2ccc(O)c([N+](=O)[O-])c2)c(C)n1-c1ccc(F)cc1`, the “activity change, negative = inhibition” value was -1.12%.
Regarding `Cc1nc2cc3c(cc2s1)OCO3`, the “activity change, negative = inhibition” value is 4.7%.
As to `Cn1cc([N+](=O)[O-])c(C(=O)Nc2ccc3c(c2)OCCO3)n1`, the Potency was 14.1 µM (active).
With `O=C(NC1CCN(C(=S)Nc2ccc(Cl)cc2)CC1)C1CCCCC1`, the “activity change, negative = inhibition” value was -3.78%.
On the same count and under the same terms, then `O=C(Nc1cccc([N+](=O)[O-])c1)c1ccc2c(c1)OCO2`, with -0.962%.
With `O=C(Cn1c(=S)nc2ccccn21)N1CCc2ccccc2C1`, the “activity change, negative = inhibition” value was -1.24%.
For `Brc1ccc2nc(N3CCCC3)sc2c1`, the activity change, negative = inhibition is -0.864% [at 11.5 µM].
Turning to `COc1ccccc1OCc1nc2ccccc2s1`, the Potency was 15.8 µM (active).
On to `COc1ccc(Sc2nc(-c3ccccc3)ncc2OC)cc1`, for which the “activity change, negative = inhibition” value was 7.75%.
On the same count and under the same terms, under `C[C@H]1Cc2c(COc3ccccc3)nc3c(c2CO1)CN(C(=O)NCc1ccco1)CC3` stands 4.14% [at 11.5 µM]; under `CN1CCN(C(=O)C(=O)c2cn(CC(=O)N3CCCC3)c3ccccc23)CC1`, -2.77%; under `C[C@H]1Cc2c(-c3ccccc3)nc3c(c2CO1)CN(S(=O)(=O)c1ccc(Cl)c2nonc12)CC3`, 1.27% [at 11.5 µM].
Turning to `COc1ccc(-c2nc(-c3ccccc3)no2)c(OC)c1`, the Potency was 14.1 µM (active).
On to `Cn1cc([N+](=O)[O-])c(C(=O)Nc2cnn(Cc3ccc(F)cc3)c2)n1`, for which the “activity change, negative = inhibition” value is -0.993%.
`Cc1ccnc(NC(=O)c2ccoc2C)c1`: the Potency was 11.2 µM (active).
`O=C(NCc1cccnc1)c1cccc(-c2cc3ccccc3oc2=O)c1`: the “activity change, negative = inhibition” value was 4.26%.
Same read-out and setting: then `CC1CC(C)CN(c2ccc(S(=O)(=O)N3CCOCC3)cc2)C1` (configuration not stated), with -0.351%; and `COc1ccc(C(=O)O/N=C(\N)c2ccccn2)cc1[N+](=O)[O-]`, with 4.73%.
On to `COc1cccc(C(=O)Nc2ccc(N3CCN(C(=O)c4ccco4)CC3)cc2)c1`, for which the “activity change, negative = inhibition” value was 2.21%.
Turning to `CCCNC(=O)CCc1c(C)nc2c(c(C)nn2-c2ccc(C)cc2)c1C`, the “activity change, negative = inhibition” value is -2.85%.
Same read-out and setting: under `COc1ccc(Br)cc1C(=O)NC(=S)Nc1cc(-c2nc3ccccc3[nH]2)ccc1C` stands -0.276%.
As to `COc1ccc(OCCC(=O)c2ccc(OC)cc2)cc1`, the “activity change, negative = inhibition” value was 1.36%.
Take `O=C(NCc1ccccc1)C1CCN(C(=O)Cc2ccccc2)CC1`: the “activity change, negative = inhibition” value is -10.4%.
Turning to `CCOC(=O)C(C)n1cnc2c(nnn2-c2ccc(F)cc2)c1=O` (configuration not stated), the “activity change, negative = inhibition” value is -2.05%.
Regarding `COc1ccccc1Cc1nc(-c2ccc(C)cc2)no1`, the “activity change, negative = inhibition” value is -1.63%.
As for `O=c1[nH]c2ccccc2n2c(-c3ccccc3)nnc12`, the Potency was 3.16 µM (active).
As for `CN1CCN(c2ccc(NC(=O)c3ccccc3)cc2)CC1`, the “activity change, negative = inhibition” value was -4.74%.

(Values after PubChem BioAssay AID1721 (National Center for Advancing Translational Sciences (NCATS), 2009).)
